# Compound activity deposited in PubChem by several laboratories.
# E coli WT exp: growth inhibitors of wild-type E. coli, primary screen, strain BW25113, expanded library, OD600. 98,000 compounds, 0.15% hits. growth inhibition, % at 100 µM. AID 710, 2007. OD600 absorbance;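 active means growth inhibition above about 50% at one test dose, limit read from the data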;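 further: growth measured after 20 h incubation at 37 °C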
# CD11b adhes inh: inhibitors of CD11b/CD18 adhesion to fibrinogen, primary screen, K562 cells, luminescence; 93,000 compounds, 0.54% hits; inhibition, % at 10 µM; AID 1497, 2009; Integrin beta-2 (Homo sapiens) + Integrin alpha-M (Homo sapiens), P05107+P11215; ATPlite luminescence; Mn2+ added to activate the integrin;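 active means primary inhibition of 50% or more at 10 µM, then 40% or more on retest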
# Target sequence (P05107 whole entry, looked up, other chains not shown): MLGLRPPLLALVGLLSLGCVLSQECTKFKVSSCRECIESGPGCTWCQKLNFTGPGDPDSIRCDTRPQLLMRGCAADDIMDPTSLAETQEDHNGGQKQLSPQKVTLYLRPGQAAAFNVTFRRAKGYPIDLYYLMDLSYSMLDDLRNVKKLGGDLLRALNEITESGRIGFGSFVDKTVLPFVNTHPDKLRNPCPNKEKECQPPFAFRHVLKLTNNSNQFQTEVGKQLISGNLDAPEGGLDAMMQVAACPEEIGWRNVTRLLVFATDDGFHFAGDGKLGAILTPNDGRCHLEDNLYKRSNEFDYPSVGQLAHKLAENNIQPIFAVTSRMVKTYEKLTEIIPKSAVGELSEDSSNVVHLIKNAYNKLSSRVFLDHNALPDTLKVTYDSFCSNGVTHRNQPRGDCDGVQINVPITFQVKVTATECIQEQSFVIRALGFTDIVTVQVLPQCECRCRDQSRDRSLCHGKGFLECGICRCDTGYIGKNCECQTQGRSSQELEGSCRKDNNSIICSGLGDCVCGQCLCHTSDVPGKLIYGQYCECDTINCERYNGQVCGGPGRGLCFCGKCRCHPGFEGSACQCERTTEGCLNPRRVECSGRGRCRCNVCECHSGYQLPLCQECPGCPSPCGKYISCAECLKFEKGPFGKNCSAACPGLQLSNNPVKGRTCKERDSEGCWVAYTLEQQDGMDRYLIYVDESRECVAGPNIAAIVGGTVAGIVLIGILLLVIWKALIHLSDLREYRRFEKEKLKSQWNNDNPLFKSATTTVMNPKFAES
# Cav32 inh: Cav3.2 calcium influx blockers – cell-based, Fluo-4 calcium fluorescence, FDSS, MLSMR library, primary screen. Cav3.2-expressing cells; stronger effect = lower value. B-score at 10 µM. 100,000 compounds, 4% hits. Voltage-dependent T-type calcium channel subunit alpha-1H (Homo sapiens), O95180;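 active means single-dose well whose peak fluorescence ratio is a statistical outlier from its plate by either plate-standardised score or position-corrected B-score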
# Mac1 fbg enh: enhancers of CD11b/CD18 adhesion to fibrinogen, primary screen, K562 cells, luminescence; Integrin beta-2 (Homo sapiens) + Integrin alpha-M (Homo sapiens), P05107+P11215; ATPlite luminescence; activation, % at 10 µM; 93,000 compounds, 0.07% hits; AID 1499, 2009;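 active means 10 µM primary screen giving 50% or more activity, confirmed by 40% or more on retest at that dose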
# * marks the source's active call; other numbers are inactive results; · = not tested or not shown. The entries come from a sample that favours hits as a whole.
SMILES,E coli WT exp,CD11b adhes inh,Cav32 inh,Mac1 fbg enh
Cc1cccnc1NC(=O)Nc1cccc(C(F)(F)F)c1,-6,-17,-0.35,53
O=C(Nc1cc(C(F)(F)F)ccc1N1CCCCC1)c1cccc([N+](=O)[O-])c1,-11,-4,-0.78,-5
O=C(NC(Nc1ncc(S(=O)(=O)c2ccc([N+](=O)[O-])cc2)s1)(C(F)(F)F)C(F)(F)F)c1ccc(Cl)cc1,11,96*,·,-5
Cc1ccc(S(=O)(=O)CC2CSc3nc4ccccc4n32)cc1 (centres undefined),2,93*,-0.87,-12
Cc1ccc(-c2cc(C(F)F)n3ncc(C(=O)N4CCN(c5ccccn5)CC4)c3n2)cc1,-3,0,-5.3*,10
COc1ccccc1CNC(=O)C1CCN(Cc2nc(-c3cccc(Cl)c3)oc2C)CC1,5,2,-5.8*,-2
CC1CCCN(c2nc3c(c(=O)[nH]c(=O)n3C)n2CCCc2ccccc2)C1 (centres undefined),0,3,-5.6*,2
CCCCCCn1ccc(=N)cc1,10,56*,0.95,-5
COc1ccc(S(=O)(=O)N2CCN(c3ccc(C)cc3C)CC2)cc1OC,-7,85,-6*,-11
CCCCNc1nc2ccccc2[nH]1,19,-1,1.1,1
COCCNC(=O)C(c1cccs1)N(C(=O)Cn1nnc2ccccc21)c1ccc(OC)cc1 (centres undefined),·,·,0.68,·
Clc1ccc(OCCN2CCOCC2)cc1Cl,8,-2,-4*,-10
CCCCCCNc1nc(-c2ccc(OC)cc2)c(CCC(=O)O)s1,·,1,·,6
CCN(CC(=O)NCc1cccs1)S(=O)(=O)c1ccc(C(C)C)cc1,11,-10,-4*,0
Cc1ccc(-c2nc(N3CCOCC3)sc2C(=O)N2CCCCC2)cc1,·,-3,·,-1
Oc1sc(C=Nc2ccccc2)c2ccccc12,0,-1,-5.1*,6
Cc1cc(Oc2ccccc2)nc(SCC(=O)Nc2ccc(Cl)cc2Cl)n1,-7,16,-5.8*,-5
COc1ccccc1C(=O)NNC(=S)NC(=O)c1ccco1,·,38,·,4
O=C1CN(C(=O)c2ccc(Br)o2)C(c2ccc(F)cc2)c2cc(Cl)ccc2N1 (centres undefined),-18,6,-6.8*,2
Cn1c(=O)c2c(nc(NCc3ccccc3)n2Cc2ccc(F)cc2)n(C)c1=O,4,·,-6.8*,·
CC(=O)c1c(C)[nH]c(C(=O)N2CCN(c3cc(Cl)ccc3C)CC2)c1C,-2,-39,-0.69,-1
CCn1cc(C(=O)NCCc2ccccc2)c(=O)c2cc(F)c(N3CCN(C)CC3)cc21,33,1,0.82,0
CCc1ccc(NC(=O)Cc2cn(C)c3ccccc23)cc1,4,-20,-4.8*,0
O=S(=O)(Nc1nc2ccccc2s1)c1ccc(Br)s1,11,101*,-3.3,-12
Cc1ccccc1NS(=O)(=O)c1ccc(NC(=O)c2ccco2)cc1,-1,-15,-0.26,1
SMILES,E coli WT exp,CD11b adhes inh,Cav32 inh,Mac1 fbg enh
CS(=O)(=O)N(CC(=O)NCCSCc1c(F)cccc1Cl)c1ccc2c(c1)OCO2,8,16,-6.5*,-2
O=C(NC1CCN(C(=O)Nc2cccc(F)c2)CC1)C1CCCCC1,-3,-16,1.2,3
Cc1ccc2c(c1)N(CC(=O)NCc1cccs1)C(=O)CO2,2,-27,0.059,-6
Cc1ccc(NC(=O)CSCC(=O)N2c3ccccc3CCc3ccccc32)cc1,-27,6,-4.9*,-2
Cc1nc(SCC(=O)NCc2ccc3c(c2)OCO3)c(C#N)c2c1CCCC2,-14,-4,-4*,-1
CC(C)(C)OC(=O)N1CCC[C@H]1c1nnc(SCc2ccccc2Cl)o1,2,27,·,1
CCOC(=O)C1=C(C)NC2=C(C(=O)CCC2)C1c1cn(Cc2ccc(Cl)cc2Cl)nc1-c1ccccc1 (centres undefined),-11,23,·,-1
Cc1ccc(C(=O)NCCSC2CCCCC2)cc1S(=O)(=O)Nc1ccccc1,-8,25,-3.8*,-1
O=C(COC(=O)C1(c2ccc(F)cc2)CCCC1)N1CCN(C(=O)c2ccco2)CC1,6,-4,-5.4*,2
Cn1c(CNc2cccc(Cl)c2)nnc1SCC(=O)OC1CCCCC1,7,-16,-8.5*,1
O=C(NCc1cccc(C(F)(F)F)c1)C1CC(c2ccccc2C(F)(F)F)=NO1 (centres undefined),·,·,-1.8,·
COC(=O)C(Cc1cnc(Cl)s1)(C(=O)OC)c1ccc(C(F)(F)F)cc1[N+](=O)[O-],-8,-4,-8.6*,-3
O/C(=C\Sc1nnc(Cc2ccccc2)o1)c1ccc(F)cc1,6,-13,-0.043,0
Cc1cc(-c2cc(-c3ccccc3)on2)nc(NCC2CC2)n1,·,·,2.2,·
CCOc1ccccc1N1C(=O)c2ccc(C(=O)Nc3cccnc3)cc2C1=O,6,7,-2.9*,-6
O=C(NNC(=O)c1ccc([N+](=O)[O-])o1)c1ccccc1,100*,-6,-0.086,6
CCCCC(=O)N1C/C=C\C(c2ccc(OC)cc2)N(Cc2ccc(F)cc2)C(=O)C1 (centres undefined),·,·,-0.075,·
O=C(O)c1ccc(CNCc2ccc(Cl)cc2)cc1,·,-13,·,9
COc1ccc(O)c(-c2cc(-c3cccc(Br)c3)n[nH]2)c1,-8,17,·,-1
CCOC(=O)N1CCC(N2C(=O)c3ccccc3C2Nc2ccccc2C)CC1 (centres undefined),-3,-16,-0.23,3
O=C(/C=C/c1ccc(S(=O)(=O)N2CCOCC2)cc1)NCc1ccccc1,·,-9,·,-1
Cc1sc(NC(=O)c2ccco2)c(CN2CCC(C)CC2)c1C,-3,1,-5.2*,0
COc1ccc(Cn2c(=O)[nH]c3cc(C(=O)N4CCN(Cc5ccccc5)CC4)ccc3c2=O)cc1,-2,47,-7.5*,-2
N#CN=C1SCCS1,3,-12,-4.5*,-2
COc1ccc([C@H]2[C@H](C(=O)C(C)(C)C)N3N=Cc4ccccc4C3[C@]23N=C(c2ccccc2)OC3=O)cc1OC (some centres undefined),4,-3,·,91*
COC(=O)[C@@]1(Cc2ccc(OC)cc2)[C@H]2c3cc(C(=O)N4CCCC4)n(Cc4ccc(C)o4)c3C[C@H]2CN1C(=O)c1ccccc1,·,·,-1.5,·
O=C1CC(SC(=NCc2ccc3c(c2)OCO3)Nc2ccccc2)C(=O)N1c1ccccc1 (centres undefined),-5,11,0.052,-1
COC(C[C@@H](O)C[C@H](O)[C@@H](C)OCc1ccccc1)OC,·,·,0.38,·
CCCCNS(=O)(=O)c1ccc(NC(=O)c2c(-c3ccccc3Cl)noc2C)cc1,-8,-31,-5.7*,-1
